IC50 and inhibition data for 111 compounds are collected here from PubChem BioAssay AID624351 (Southern Research Specialized Biocontainment Screening …, 2012).

Usually IC50 stands for the concentration at which inhibition is half-maximal. The inhibition is the relative decrease from the control value, in per cent.

Each structure is given as a SMILES string. Hit rate of the full screen: of about 2,400 compounds, about 1,400 (58%) were called active. The set was probably picked from earlier hits. Some of the results follow. Values without a mark were called inactive.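 Rule for the calls: active = inhibition of 30% or more at any tested dose; inconclusive = primary hits over the limit that were never retested; inactive = the rest.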

A short description of this assay: coupled detection enzyme interference, dose response, artefact control for MgcRacGAP inhibitor project, biochemical, coupled enzyme counter-screen (AID 624351).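 For inhibition: 0% = median positive control wells and 100% = median negative control wells.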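 Note: signal is the ADP detection kit reading of free GDP without any GAP enzyme.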 To be noted: ADP Hunter coupled enzyme counter-screen, fluorescence, no MgcRacGAP; series mostly up to 80 µM.
In the case of `Oc1ccc(NCc2ccccc2OCc2ccccc2F)cc1`, the IC50 entry was “inactive”.

For the compound `COc1cccc(CN2CCN(Cc3cc(OC)c(OC)cc3[N+](=O)[O-])CC2)c1`, the IC50 entry was “inactive”.

Consider `O=C(N/N=C/c1ccc(O)cc1)NC12CC3CC(CC(C3)C1)C2`, for which the IC50 was 53 µM (active).

Consider `COc1cc(/C=N/NC(=O)Cc2nnc(NC(=O)c3ccccc3)s2)ccc1O`, for which the IC50 entry was “inactive”.

For the compound `CCn1nc(C)c(Br)c1C(=O)Sc1ccccc1Cl`, the IC50 result was “inactive”.

Consider `CC[n+]1ccc(/C=C/c2ccc(N(C)C)cc2)c2ccccc21`, for which the half-inhibitory concentration (IC50) was 47 µM (active).

Consider `Cc1cccc(N2CCC(N=CN(C)C)=N2)c1`, for which the IC50 is 27.8 µM (active).

For `O=C(O)c1cccc(-n2sc3ccccc3c2=O)c1`, the IC50 result is “inactive”.

For the compound `CC1(C)CC(NC(=O)N2c3ccccc3Sc3ccccc32)CC(C)(C)N1`, the IC50 result was “inactive”.

As to `COc1cc(/C=C/C(=O)OCC(=O)NC(=O)NC(C)(C)C)ccc1O`, the half-maximal inhibitory concentration (IC50) is 62.6 µM (active).

For `Cc1cc(/C=C(\C#N)C(=O)N2CCCCC2)cc(C)c1O`, the IC50 is 56.9 µM (active).

On to `COC(=O)C1C(O)=C(C=Nc2ccc(N)cc2)C(=O)CC1(C)C` (stereo unspecified), for which the IC50 is 57.5 µM (active).

For `CCc1ccc(NC(=O)CNCc2ccc(OC)c(OC)c2)cc1`, the IC50 result was “inactive”.

Regarding `CCN(CC)CCNCC(=O)Nc1ccc(Oc2ccccc2)cc1`, the IC50 result was “inactive”.

As for `CC1=NN(c2ccccc2)C(=O)/C1=C/C=C/c1ccc(N(C)C)cc1`, the IC50 result is “inactive”.

Consider `COc1ccc2c(c1)-c1nc(/N=C/c3ccccc3O)sc1CC2`, for which the IC50 is 32.7 µM (active).

With `Cc1c(NC(=O)CN2CC(C)OC(C)C2)c(=O)n(-c2ccccc2)n1C` (stereo unspecified), the IC50 entry is “inactive”.

On to `CN(C)c1ccc2cc(S(=O)(=O)O)cc(O)c2c1`, for which the IC50 was 75 µM (active).

On to `CCOc1ccc(Nc2n[nH]c(=S)s2)cc1`, for which the IC50 was 42.5 µM (active).

On to `Fc1ccc(CN2CCN(C(c3ccccc3)c3ccccc3)CC2)cc1`, for which the IC50 result was “inactive”.

For the compound `COc1ccccc1CNC(=O)C[C@@H]1C[C@H]2c3cc(N(C)C)ccc3O[C@H]2[C@H](CO)O1`, the IC50 entry was “inactive”.

`Oc1ccc(/C=N/Nc2ncc(Cl)cc2Cl)cc1`: the IC50 is 21.5 µM (active).

Turning to `CC1CC(C)(C)N(C(=O)CN2CCN(C)CC2)c2ccccc21` (stereo unspecified), the IC50 entry is “inactive”.

For `O=C(Nc1cc(Br)c(O)c(Br)c1)c1cccc(NC(=O)c2ccco2)c1`, the IC50 was 81.3 µM (active).

As for `COc1cccc(OC)c1OCCCN1CCOCC1`, the IC50 entry is “inactive”.

For `COc1ccc2c(c1)-c1nc(/N=C/c3c(O)ccc4ccccc34)sc1CC2`, the IC50 was 62.7 µM (active).

Consider `CC(C(=O)Nc1ccccc1C(F)(F)F)N1CCN(C)CC1` (stereo unspecified), for which the IC50 result was “inactive”.

As for `COc1cc(C(=S)NC2CCCCC2)ccc1O`, the IC50 was 36.7 µM (active).

Take `Cc1ccc(C(=O)Oc2csc(=S)n2C(=O)c2ccc(C)cc2)cc1`: the IC50 result is “inactive”.

`CCOC(=O)CSC1=NC(=O)/C(=C\c2ccc(OC(C)=O)cc2)S1`: the IC50 result was “inactive”.

For the compound `Nc1ccc(OCCc2ccccc2)cc1`, the IC50 was 37.5 µM (active).

Regarding `CN(c1ccc(O)cc1)c1nc(-c2cccnc2)cs1`, the IC50 was 19.9 µM (active).

Turning to `Cc1ccc(S(=O)(=O)N2CCN(C(=O)CN3CCN(c4ccc(O)cc4)CC3)CC2)cc1`, the IC50 was 34.6 µM (active).

As for `COc1cc(/C=N/NC(=O)c2nnn(-c3nonc3N)c2C(C)C)ccc1O`, the IC50 is 40.7 µM (active).

Regarding `O=C(C1CCCN(Cc2cccnc2)C1)N1CCCCC1` (stereo unspecified), the IC50 entry was “inactive”.

As for `O=C(O)c1ccc(S(=O)(=O)c2ccc3c(c2)C(=O)N(NC(=O)c2cccnc2)C3=O)cc1`, the IC50 result is “inactive”.

On to `CCOc1cc(/C=N/NC(=O)CCn2nc(C)cc2C)ccc1O`, for which the IC50 is 58.5 µM (active).

On to `Oc1ccc(/C=N/Nc2ccc(C(F)(F)F)cn2)cc1`, for which the IC50 is 29.7 µM (active).

Turning to `COc1cc(/C=C/C(=O)OCC(=O)NC2CCS(=O)(=O)C2)ccc1O` (stereo unspecified), the IC50 is 43.2 µM (active).

For `O=c1cc(-c2ccc(O)c(O)c2)oc2cc(O)c([C@@H]3O[C@H](CO)[C@@H](O)[C@H](O)[C@H]3O)c(O)c12`, the concentration for half-maximal inhibition (IC50) was 59 µM (active).

As to `Cc1[nH]c2ccccc2c1N=Nc1c(C)n(C)n(-c2ccccc2)c1=O`, the IC50 was 40.2 µM (active).

As to `COc1cc2c(cc1OC)C1(CCCC1)C(N)=C2C#N`, the IC50 was 57.3 µM (active).

As to `CN(C)c1ccc(O)c2c1CC1CC3[C@@H](N(C)C)C(=O)C(C(N)=O)=C(O)[C@]3(O)C(=O)C1=C2O` (stereo partly specified), the IC50 entry was “inactive”.

Turning to `CCCCn1c(C)cc2cc(O)ccc21`, the concentration for half-maximal inhibition (IC50) was 30.4 µM (active).

`COc1ccc2c3c(cccc13)N(C)N=C2C`: the IC50 entry was “inactive”.

`COC(=O)c1cc(NCc2ccccc2F)ccc1N1CCOCC1`: the IC50 result is “inactive”.

On to `C=C1c2cccc(O)c2C(=O)C2C(=O)[C@]3(O)C(=O)C(C(N)=O)C(=O)[C@@H](N(C)C)[C@@H]3[C@@H](O)[C@H]12` (stereo partly specified), for which the IC50 result is “inactive”.

For `Cc1ccc(OC(=S)Nc2ccc(O)cc2)cc1`, the IC50 is 34.5 µM (active).

For `CCCS(=O)(=O)N1CCN(C2CCC(C)CC2)CC1` (stereo unspecified), the IC50 result is “inactive”.

Consider `CSc1sccc1/C=C(/C#N)C(=O)c1ccco1`, for which the IC50 entry is “inactive”.

On to `COc1cc(/C=N/NC(=O)CCc2n[nH]c(=O)[nH]c2=O)ccc1O`, for which the IC50 was 35.4 µM (active).

Consider `Nc1ccc2c(c1)[nH]c(=O)c1cc(N)ccc12`, for which the IC50 is 16.6 µM (active).

Take `COc1cc(/C=C2\C(=O)N(C)C(=S)N2C)ccc1O`: the IC50 was 30.2 µM (active).

Regarding `O=C1NC2c3c(I)sc(I)c3C(=O)C2O1` (stereo unspecified), the IC50 result is “inactive”.

As for `CC(NS(=O)(=O)c1ccc(Cl)cc1)C(=O)OCC(=O)Nc1ccc(N(C)C)cc1` (stereo unspecified), the IC50 was 70.6 µM (active).

Take `CN(C)c1ccc(NC(=O)COC(=O)c2ccc3c(c2)OCO3)cc1`: the IC50 is 67 µM (active).

As for `CN(c1ccccc1)S(=O)(=O)c1cccc(C(=O)NCCc2ccc(O)c(O)c2)c1`, the half-inhibitory concentration (IC50) was 71 µM (active).

With `CC(=O)Nc1n[nH]c(=S)s1`, the IC50 is 48.7 µM (active).

On to `CCOC(=O)C1CCN(Cc2cn[nH]c2-c2ccccc2)CC1`, for which the IC50 result was “inactive”.

For the compound `OCCN1CCN(CC(O)COC(c2ccc(F)cc2)c2ccc(F)cc2)CC1` (stereo unspecified), the IC50 result is “inactive”.

On to `COc1ccc(NC(=O)c2ccc(NC(=O)CN3CCN(c4ccc(O)cc4)CC3)cc2)cc1`, for which the IC50 was 76.7 µM (active).

In the case of `COc1cc(/C(C)=N/NC(=O)Cc2c(C)[nH][nH]c2=O)ccc1O`, the half-inhibitory concentration (IC50) was 70.3 µM (active).

With `CCOC(=O)c1[nH]c2ccc(F)cc2c1NC(=O)c1ccccc1C(=O)O`, the IC50 result is “inactive”.

On to `CN(C)c1ccc(N=Cc2nc(-c3ccccc3)oc2OC(=O)c2cccc(Cl)c2)cc1`, for which the IC50 entry was “inactive”.

For the compound `COc1ccc(NC2CCCN(C(=O)CCN3Cc4ccccc4C3=O)C2)cc1` (stereo unspecified), the half-inhibitory concentration (IC50) was 63 µM (active).

`FC(F)(F)c1cccc(N2CCC(N=CN3CCCCCC3)=N2)c1`: the half-maximal inhibitory concentration (IC50) was 50 µM (active).

With `CCOc1cc(/C=N/NC(=O)c2ccc(NC(=O)C3CC3)cc2)ccc1O`, the IC50 was 83.2 µM (active).

`N#CC1=C(S)N(c2ccccc2)C(c2ccc(-c3cccc(Cl)c3)o2)NC1=O` (stereo unspecified): the IC50 entry was “inactive”.

With `CCN(CC)CC(C)(C)C(=O)/C=C/c1ccc(/C=C/C(=O)C(C)(C)CN(CC)CC)cc1`, the IC50 entry is “inactive”.

Regarding `CN(C)c1ccc(N=C/C=C2/N(C)c3ccccc3C2(C)C)cc1`, the IC50 was 20.6 µM (active).

Regarding `CSc1ccc(CN2CCC(N3CC(C)OC(C)C3)CC2)cc1` (stereo unspecified), the IC50 result is “inactive”.

`CCOc1cc(/C=N\NC(=O)c2c(C)nc3ccccn23)ccc1O`: the IC50 was 83.5 µM (active).

`CC1CC(C)CN(CC(=O)NC(c2ccccc2)c2ccccc2)C1` (stereo unspecified): the IC50 result is “inactive”.

Take `COc1ccc(CN2CCC(C(N)=O)CC2)cc1OCc1ccccc1`: the IC50 entry was “inactive”.

As for `CCOc1cc(/C=C2\CN(C)C/C(=C\c3ccc(O)c(OCC)c3)C2=O)ccc1O`, the IC50 is 43.5 µM (active).

For `CCn1c(/C=C/c2ccc(O)cc2)nc2ccccc2c1=O`, the half-inhibitory concentration (IC50) was 44.8 µM (active).

In the case of `CCc1nnc(N/N=C/c2cc(Br)c(O)cc2O)n1N`, the 50% inhibitory concentration (IC50) is 72.7 µM (active).

As to `COc1ccc(OC(=O)COc2ccc(C)cc2)cc1`, the IC50 result is “inactive”.

For `COc1ccc(/C=N/Nc2nc3ccccc3[nH]2)cc1OC`, the IC50 is 73.8 µM (active).

Turning to `CCOC(=O)c1c(C)n(-c2ccc(C)cc2)c2ccc(OCC(O)CNCC3CCCO3)cc12` (stereo unspecified), the IC50 result was “inactive”.

For the compound `COc1cc(/C=N/NC(=O)c2cc(C)oc2C)ccc1O`, the 50% inhibitory concentration (IC50) was 49.8 µM (active).

For the compound `N#CC1=C(Nc2ccccc2Cl)SC(c2ccccc2O)NC1=O` (stereo unspecified), the IC50 entry was “inactive”.

`O=C(N/N=C/c1ccc(O)cc1)c1csc2c1CCCC2`: the IC50 was 40.6 µM (active).

As to `COc1ccc2[nH]c3c(N4CCC(O)(c5cccc(C(F)(F)F)c5)CC4)ncnc3c2c1`, the IC50 result was “inactive”.

Turning to `Nn1c(=S)[nH]c2sc3c(c2c1=O)CCCC3`, the IC50 is 67.3 µM (active).

For the compound `CCOCCCNC(=O)/C(C#N)=C/c1ccc([N+](=O)[O-])o1`, the IC50 entry was “inactive”.

Turning to `COc1cccc(CN2CCN(Cc3cccc(Oc4ccccc4)c3)CC2)c1OC`, the IC50 entry is “inactive”.

Take `O=C(CNS(=O)(=O)c1ccccc1)N/N=C/c1ccc(O)cc1`: the 50% inhibitory concentration (IC50) was 61.6 µM (active).

For `Nc1ccccc1Sc1ccc(C(=O)c2ccccc2C(=O)O)cc1[N+](=O)[O-]`, the IC50 entry was “inactive”.

In the case of `COc1ccc(CN2CCN(Cc3ccccc3F)CC2)c(OC)c1`, the IC50 entry is “inactive”.

As for `CCOc1ccccc1NC(=O)C(NCCN(C)C)c1ccccc1` (stereo unspecified), the IC50 result was “inactive”.

On to `O=c1cc(-c2ccc(O)c(O)c2)oc2cc(O)c(C3OC(CO)C(O)C(O)C3O)c(O)c12` (stereo unspecified), for which the IC50 is 45.9 µM (active).

`COc1cc(/C=N/NC(=O)C(=O)N2CCCC2)ccc1O`: the IC50 is 40.8 µM (active).

As for `CCCCn1c(=S)[nH]c2c(=O)n(C)c(=O)n(C)c21`, the half-maximal inhibitory concentration (IC50) was 15.6 µM (active).

For `CCC(=O)c1ccccc1OCCN1CCN(CC)CC1`, the IC50 entry was “inactive”.

`Cc1cc(Cl)cc2sc(=S)[nH]c12`: the IC50 was 81.5 µM (active).

`O=[N+]([O-])/C=C/c1ccc2c(ccn2Cc2ccccc2)c1`: the IC50 entry is “inactive”.

For `COc1cccc(CNCc2ccccc2Br)c1OC`, the IC50 result was “inactive”.

Turning to `C#CCOCCOCCOCCNc1nc(N2CCN(C(=O)[C@H](CCCCN)n3cc([C@@H](N)CC(C)C)nn3)CC2)nc(N2CCN(C(=O)[C@H](CCCCN)n3cc([C@@H](N)CC(C)C)nn3)CC2)n1`, the IC50 entry is “inactive”.

Take `O=C(O)C1CCN(Cc2cnn(-c3ccccc3)c2-n2cccc2)CC1`: the IC50 result was “inactive”.

Consider `Cc1cc(C)c(C)c(S(=O)(=O)Nc2ccc(O)cc2)c1C`, for which the IC50 was 48.5 µM (active).

On to `CN(C(=S)NC(=O)C1CC1)c1ccc(O)cc1`, for which the IC50 result was “inactive”.

Take `COc1ccc(Br)cc1CN1CCN(C(=O)c2ccc(F)cc2)CC1`: the IC50 entry is “inactive”.

On to `COC(=O)C1=C(C)N(Cc2ccco2)C(=O)/C1=C\c1ccc([N+](=O)[O-])cc1`, for which the IC50 result was “inactive”.

With `COc1cc(OC)c(C2Nc3cccc4cccc(c34)N2)c(OC)c1`, the inhibition is -13.7% [at 5 µM].

As to `CC(=O)N1CCN(c2ccc(NCc3ccc(Br)o3)cc2)CC1`, the IC50 is 12.4 µM (active).

In the case of `COc1cc(N)c2ncccc2c1SC`, the IC50 is 51.2 µM (active).

Consider `Cc1ccccc1SCC(=O)OCC(=O)Nc1ccc(N(C)C)cc1`, for which the IC50 was 81.6 µM (active).

Consider `COc1ccc(C(=O)/C=C/c2ccc(O)cc2)cc1`, for which the IC50 is 42.2 µM (active).

Consider `CCOc1ccc(C(=O)NC(=S)Nc2ccc(N3CCCCC3)cc2)cc1[N+](=O)[O-]`, for which the IC50 result is “inactive”.

As to `COc1ccc(C2NC(c3ccc(OC)cc3OC)C(C)C(=O)C2C)c(OC)c1` (stereo unspecified), the IC50 result is “inactive”.
